Results filed as inconclusive are left out. The source made the active and inactive calls. Calls follow the shape of the dose curve; as a rule, active = well fitted curve in the direction sought with a large enough effect in the signal ratio; inconclusive = small, poorly fitted or top-dose-only effect, or effect the other way, or a change in a side signal; inactive = no such curve, though single readings can be large or run the other way; the % refers to the signal ratio.

The experiment in a line: Validation of Assay for Modulators of Lamin A Splicing (AID 1459).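 Also: cells exposed to compound for two days before reading; ratio rise marks activators and ratio drop marks inhibitors.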 Conditions: Lamin A splicing dual RFP/GFP fluorescence reporter; series mostly up to 9.22 µM. The text has this: Hutchinson-Gilford Progeria Syndrome (HGPS) is a pediatric premature aging disease caused by a spontaneous mutation in the lamin A/C (LMNA) gene. The mutation activates a cryptic splice site in the LMNA pre-mRNA which results in production of a pre-lamin A protein that cannot be processed properly. The mutant protein accumulates in the nucleus and negatively affects numerous cellular functions. Correction of the splicing defect in HGPS patient cells using a targeted oligonucleotide (exo11) leads to reversal of the cellular disease phenotypes. To identify small molecule modulators of aberrant LMNA splicing, a homogenous assay was constructed in HeLa cells that used a GFP containing minigene to report on correction of aberrant splicing in lamin A and a RFP (DsRed2) to report on cell viability, uniformity and nonspecific effects on the assay signal. This assay was adapted to laser-scanning microplate cytometry (Acumen, TTP Labtech) where miniaturization of the assay to a 1,536-well plate format was possible.
Bowen, W. P.; Wylie, P. G. Application of Laser-Scanning Fluorescence Microplate Cytometry in High Content Screening. Assay Drug Dev Technol 2006;4:209-221.
Scaffidi P, Misteli T. Reversal of the cellular phenotype in the premature aging disease Hutchinson-Gilford progeria syndrome. Nat. Med. 2005;11:440-445.
NCGC Assay Protocol Summary:
Reagents/Controls: Stable clones expressing DsRed2 and lamin A-EGFP were generated by Cell and Molecular Technologies in S3 HeLa cells.
HeLa cells were prepared for the assay when they were 70-90% confluent. The cells were counted and resuspended in Opti-MEM I (no phenol red; Gibco), 2% FBS, 1% penicillin/ streptomycin (Gibco) at concentration of 120 cells/uL concentration. The suspension was passed through a Falcon basket filter with pore size 40um (Beckton Dickson).
Control titrations: column […] 1536-well plate contained a sixteen point titration (1:2 dilutions) in duplicate of ancitabine (Sigma: A8598) beginning at 40 uM final concentration. Column 2 contained a sixteen point titration (1:2 dilutions) of cycloheximide beginning at 1.4 mM final concentration. Column 3 contained ancitabine at 40 uM and column 4 contained was the vehicle control (0.5% DMSO final concentration).
5 uL of HeLa cells were plated in Aurora LoBase black clear bottom (cyclic-olefin polymer) 1536-well plates at a final density of 600 cells/well. Controls and library compounds were added with a 1536-well pin array using the Kalypsys pin-tool. The plates were then incubated for 48 hrs in a cell-culture incubator (37 °C; 5% CO2, 98% humidity). Following incubation the plates were read on the Acumen Explorer using the 488 nm laser. Data was collected on objects between 10 and 100 um in size. Cell objects were defined by a 15 um width x 10 um depth filter. The ratio of the total object intensity in PMT1 (500-530 nm emission; GFP) over PMT3 (575-640 nm emission; RFP) was calculated for analysis.
Keywords: NIH Roadmap, MLSCN, MLI, MLSMR, qHTS, NCGC, lamin A, Progeria, RNA splicing.
As to `CP(=O)(O)C1=CCNCC1`, the outcome was inactive. The entry for `CCCN1CC[C@@H]2c3cc(O)ccc3CC[C@@H]21` is “inactive”; for `NCC(O)c1cc(O)c(O)cc1F` (stereo not given) it is “inactive”; for `NCCc1ccc(S(=O)(=O)F)cc1` it is “inactive”. Consider `NC(C(=O)O)c1cc(=O)[nH]o1` (stereo not given), for which the result was inactive. For `c1ccc2cc(CC3=NCCN3)ccc2c1`, the result was inactive. The entry for `CCN(CC)c1ncnc2c1ncn2[C@@H]1O[C@H](COP(=O)(O)OP(=O)(O)C(Br)(Br)P(=O)(O)O)[C@@H](O)[C@H]1O` is “inactive”; for `CCCN(CCC)[C@H]1CCc2c(F)ccc(O)c2C1` it is “inactive”; for `CC(N)[C@H](O)c1ccc(O)c(O)c1` (stereo not given in full) it is “inactive”. Consider `Clc1ccc(N2CC3CCC(C2)N3)nn1`, for which the result was inactive. The entry for `N#CC(C#N)=Cc1cc(O)c(O)c(O)c1` is “inactive”. The value for `CC(C)CC(NP(=O)(O)O[C@@H]1O[C@@H](C)[C@H](O)[C@@H](O)[C@H]1O)C(=O)NC(Cc1c[nH]c2ccccc12)C(=O)O` (stereo not given in full) was “inactive”. `CNC(=O)OCC[N+](C)(C)C`: the compound was called inactive.

Regarding `CN(C(=O)Cc1ccc(Cl)c(Cl)c1)C(CN1CCCC1)c1cccc(OCC(=O)O)c1` (stereo not given), the outcome was inactive. The entry for `COc1ccc2[nH]cc(CCN)c2c1` is “inactive”; for `NCC(CP(=O)(O)O)c1ccc(Cl)cc1` (stereo not given) it is “inactive”. The value for `CCCN1CCCC2Cc3[nH]ncc3CC21` (stereo not given) was “inactive”; that for `CC(Cc1ccc(OCC(=O)O)cc1)NCC(O)c1cccc(Cl)c1` (stereo not given) was “inactive”; that for `NNC(N)=O` was “inactive”. The entry for `CC(C)NP(=O)(NC(C)C)OP(=O)(NC(C)C)NC(C)C` is “inactive”. `Clc1cc(I)cc(Cl)c1NC1=NCCN1`: the result was inactive. The value for `C=CCN1C[C@@H](C)N([C@H](c2ccc(C(=O)N(CC)CC)cc2)c2cccc(OC)c2)C[C@@H]1C` was “inactive”. The value for `CCCN(CCC)CCc1c[nH]c2ccc(C(N)=O)cc12` was “inactive”; that for `CC(C)(C)c1o[nH]c(=O)c1CC(N)C(=O)O` (stereo not given) was “inactive”. The value for `CCCN(CCC)C1CCc2cccc(O)c2C1` (stereo not given) was “inactive”; that for `CC(N)Cc1c[nH]c2ccc(O)cc12` (stereo not given) was “inactive”; that for `C=CCN1CC[C@]23c4c5ccc(O)c4O[C@H]2/C(=N/NC(=O)c2ccccc2)CC[C@@]3(O)[C@H]1C5` was “inactive”. With `O=C1CC[C@@]2(O)C3Cc4ccc(O)c5c4C2(CCN3CC2CC2)[C@H]1O5` (stereo not given in full), the compound was called inactive. `N[C@@H](Cn1oc(=O)[nH]c1=O)C(=O)O`: the call was inactive. The value for `Cc1sc2ccccc2c1CC1=NCCN1` was “inactive”. The entry for `Oc1ccc2c3c1O[C@H]1c4oc5ccccc5c4C[C@@]4(O)C(C2)N(CC2CC2)CCC314` (stereo not given in full) is “inactive”; for `CO[C@H]1CC=C2CCN3CCC4=C(CC(=O)OC4)[C@]23C1` it is “inactive”; for `NC(N)=NOCC[C@H](N)C(=O)O` it is “inactive”. The value for `CC(N)Cc1c[nH]c2ccc(OCc3cccs3)cc12` (stereo not given) was “inactive”; that for `COc1ccc2c(c1)C13CCCCC1C(C2)N(C)CC3` (stereo not given) was “inactive”; that for `O=[N+]([O-])c1cc(O)c(O)c([N+](=O)[O-])c1` was “inactive”. Regarding `C[Se]C[C@H](N)C(=O)O`, the compound was classed as inactive.

With `CCCN(CCC)C1Cc2cc(OC)c(OC)cc2C1`, the compound was classed as inactive. The entry for `C[N+](C)(C)CC#CCN1CCCC1=O` is “inactive”; for `Oc1ccc2c3c1O[C@H]1c4[nH]c5ccccc5c4C[C@@]4(O)C(C2)N(CC2CC2)CCC314` (stereo not given in full) it is “inactive”.

The values are drawn from PubChem BioAssay (NCATS).
